Reference: the supplement of paper PMC8975748
Counter-ions that a name gives are not always drawn.

Tested on: Saccharomyces cerevisiae BY4741 SeMeCo community
Assay: z-score of subpopulation abundance vs DMSO median, subpopulation auxotrophic for HLUM; higher = larger share of this subpopulation than in DMSO controls
Settings: 10 µM; 24 h; SM minimal medium; subpopulation (auxotrophy): HLUM
Method: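 Fluorescent four-plasmid SeMeCo (self-establishing metabolically cooperating S. cerevisiae BY4741 community; plasmids pH-mRuby2, pL-mWasabi, pU-eCFP, pM-TagRFP657) was grown 24 h in minimal SM medium with each Selleck FDA-approved drug at 10 µM in 384-well plates. Cells were fixed and imaged by high-content confocal microscopy. For each auxotrophic subpopulation (and the prototroph), a z-score gives the deviation from the DMSO vehicle-control population median.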

First: CN(C)C(=O)Oc1ccc[n+](C)c1 [Pyridostigmine Bromide]
Second: CC(NC(C)(C)C)C(=O)c1cccc(Cl)c1 (stereo not given) [Amfebutamone (Bupropion) HCl]
The “z-score of subpopulation abundance” value of the first is lower: -1.14 for the first, 0.09 for the second.

Compared with `COc1cc2c(cc1OC)C1CC(=O)C(CC(C)C)CN1CC2` (stereo not given) [Tetrabenazine (Xenazine)], `C=C(C)[C@H]1Cc2c(ccc3c2O[C@@H]2COc4cc(OC)c(OC)cc4[C@@H]2C3=O)O1` [Rotenone (Barbasco)] is lower in “z-score of subpopulation abundance” value: 2.34 for the first, 0.56 for the second.

First: CN1[C@@H]2CC[C@H]1C[C@@H](OC(=O)C(CO)c1ccccc1)C2 (stereo not given in full) [Atropine sulfate monohydrate]
Second: CN1[C@@H]2CC[C@H]1C[C@@H](OC(=O)[C@H](CO)c1ccccc1)C2 [Hyoscyamine]
The “z-score of subpopulation abundance” value of the first is lower: -0.85 for the first, 0.62 for the second.

Compared with `Oc1cc(Cl)ccc1Oc1ccc(Cl)cc1Cl` [Triclosan], `Cc1cc(C(C#N)c2ccc(Cl)cc2)c(Cl)cc1NC(=O)c1cc(I)cc(I)c1O` (stereo not given) [Closantel] is lower in “z-score of subpopulation abundance” value: 2.06 for the first, 0.27 for the second.

Going from `CC[N+](C)(CC)CCOC(=O)C(O)(c1ccccc1)c1ccccc1` [Methylbenactyzine Bromide] to `CCN(CC)CCOC(=O)C(O)(c1ccccc1)c1ccccc1` [Benactyzine hydrochloride], the “z-score of subpopulation abundance” value rises from -1.18 to 1.13.

Compared with `CC1(C)SC2C(N)C(=O)N2C1C(=O)O` (stereo not given) [6-Aminopenicillanic acid], `CN(C)[C@@H]1C(=O)C(C(N)=O)=C(O)[C@@]2(O)C(=O)C3=C(O)c4c(O)cccc4[C@@](C)(O)[C@H]3C[C@@H]12` [Tetracycline HCl] is higher in “z-score of subpopulation abundance” value: -0.72 for the first, -0.58 for the second.

First: COc1ccc2[nH]cc(CCN)c2c1 [5-Methoxytryptamine]
Second: NCCc1c[nH]c2ccc(O)cc12 [Serotonin HCl]
The “z-score of subpopulation abundance” value of the first is higher: 0.69 for the first, 0.3 for the second.

Compared with `C[N+]1(C)[C@@H]2C[C@@H](OC(=O)[C@H](CO)c3ccccc3)C[C@H]1[C@@H]1O[C@@H]12` [Methscopolamine], `CCC1=C[C@H]2CN3CCc4c([nH]c5ccccc45)[C@](C(=O)OC)(C2)[C@H]13` [Catharanthine] is lower in “z-score of subpopulation abundance” value: 0.24 for the first, -0.22 for the second.

First: N#Cc1nn(-c2c(Cl)cc(C(F)(F)F)cc2Cl)c(N)c1[S+]([O-])C(F)(F)F (stereo not given) [Fipronil]
Second: CN1C(=O)COc2c(C(=O)NC3CN4CCC3CC4)cc(Cl)cc21 (stereo not given) [Azasetron HCl]
The “z-score of subpopulation abundance” value of the first is lower: -0.22 for the first, 0.19 for the second.

Going from `CC[C@@H](C(N)=O)N1CCCC1=O` [Levetiracetam] to `C=CN1CCCC1=O.II` [Povidone iodine], the “z-score of subpopulation abundance” value rises from -0.38 to 0.32.

Going from `CN(C)[C@@H]1C(=O)C(C(N)=O)=C(O)[C@@]2(O)C(=O)C3=C(O)c4c(O)cccc4[C@@](C)(O)[C@H]3[C@H](O)[C@@H]12` [Oxytetracycline Dihydrate] to `CN(C)[C@@H]1C(=O)C(C(N)=O)=C(O)[C@@]2(O)C(=O)C3=C(O)c4c(O)ccc(Cl)c4[C@@](C)(O)[C@H]3C[C@@H]12` [Chlortetracycline HCl], the “z-score of subpopulation abundance” value rises from -0.3 to 0.32.

First: O=C(O[C@H]1C[N+]2(CCCOc3ccccc3)CCC1CC2)C(O)(c1cccs1)c1cccs1 [Aclidinium Bromide]
Second: C[N+]12CCC(CC1)C(OC(=O)C(O)(c1ccccc1)c1ccccc1)C2 (stereo not given) [Clidinium Bromide]
The “z-score of subpopulation abundance” value of the first is lower: -0.18 for the first, 0.51 for the second.

Going from `C[CH2][Hg][S]c1ccccc1C(=O)[O-].[Na+]` [Thimerosal] to `CC(C)N(CCC(C(N)=O)(c1ccccc1)c1ccccn1)C(C)C` (stereo not given) [Disopyramide], the “z-score of subpopulation abundance” value falls from 63.5 to 0.82.

First: CC(C)=CCOc1c2occc2cc2ccc(=O)oc12 [Imperatorin]
Second: COc1ccc2c3c([nH]c2c1)C(C)=NCC3 [Harmaline]
The “z-score of subpopulation abundance” value of the first is higher: 0.23 for the first, -1.92 for the second.

Compared with `C[C@@H]1O[C@@H](O[C@H]2C[C@@H](O)[C@]3(CO)[C@H]4[C@H](O)C[C@]5(C)[C@@H](C6=CC(=O)OC6)CC[C@]5(O)[C@@H]4CC[C@]3(O)C2)[C@H](O)[C@H](O)[C@H]1O` [Ouabain], `C=CC[C@]1(O)CC[C@H]2[C@@H]3CCC4=CC(=O)CCC4=C3C=C[C@@]21C` [Altrenogest] is higher in “z-score of subpopulation abundance” value: -0.91 for the first, -0.9 for the second.

Compared with `COc1ccc(C=O)cc1` [p-Anisaldehyde], `COc1ccc(C(CN(C)C)C2(O)CCCCC2)cc1` (stereo not given) [Venlafaxine] is higher in “z-score of subpopulation abundance” value: -0.16 for the first, -0.12 for the second.

First: C[C@@H]1CC[C@H]2[C@@H](C)C(=O)O[C@@H]3O[C@@]4(C)CC[C@@H]1[C@]32OO4 [Artemisinin]
Second: CN(C)[C@@H]1C(=O)C(C(N)=O)=C(O)[C@@]2(O)C(=O)C3=C(O)c4c(O)cccc4[C@@](C)(O)[C@H]3[C@H](O)[C@@H]12 [Oxytetracycline (Terramycin)]
The “z-score of subpopulation abundance” value of the first is lower: -0.59 for the first, 0.26 for the second.

First: CCOC(=O)Nc1ccc(NCc2ccc(F)cc2)cc1N [Retigabine]
Second: COc1ccc(C(CN(C)C)C2(O)CCCCC2)cc1 (stereo not given) [Venlafaxine HCl]
The “z-score of subpopulation abundance” value of the first is lower: -0.4 for the first, -0.19 for the second.

Compared with `Nc1ccncc1` [4-Aminopyridine], `CCCN1C[C@H](CSC)C[C@@H]2c3cccc4[nH]cc(c34)C[C@H]21` [Pergolide Mesylate] is higher in “z-score of subpopulation abundance” value: -0.46 for the first, -0.1 for the second.

Going from `COC(=O)C1=CCCN(C)C1` [Arecoline HBr] to `CC[C@H]1[C@@H]2C[C@H]3[C@@H]4N(C)c5ccccc5[C@]45C[C@@H]([C@@H]2[C@H]5O)N3[C@@H]1O` [Ajmaline], the “z-score of subpopulation abundance” value falls from -0.09 to -0.76.
